# From PubChem BioAssay (NCI)
# The panel holds about 83,000 compounds, 20% with a hit somewhere; the sample as a whole holds those more often.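 Cell lines were cultured in 96-well plates, exposed to a single compound concentration, and assessed for percent growth 48 hours later.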 Values without a mark were called inactive. The source made the active and inactive calls. How the source made its calls: active means growth percent below 10; inactive means the rest.
# Key:
# Assay in all cases: NCI-60 one-dose screen, 48 h (100 = growth as untreated, 0 = no growth, -100 = all killed)
# Conditions in all cases: 10 µM unless noted
# DU-145 prostate = test system: DU-145 prostate
# K-562 leukemia = test system: K-562 leukemia
# MALME-3M melanoma = test system: MALME-3M melanoma
# MDA-MB-231 breast = test system: MDA-MB-231 breast
# RXF 393 renal = test system: RXF 393 renal
# SF-268 CNS = test system: SF-268 CNS
# SF-295 CNS = test system: SF-295 CNS
# SF-539 CNS = test system: SF-539 CNS
# UACC-257 melanoma = test system: UACC-257 melanoma
# HCT-15 colon = test system: HCT-15 colon
# HT29 colon = test system: HT29 colon
# SNB-19 CNS = test system: SNB-19 CNS
# PC-3 prostate = test system: PC-3 prostate
# SK-MEL-5 melanoma = test system: SK-MEL-5 melanoma
# UACC-62 melanoma = test system: UACC-62 melanoma
# LOX IMVI melanoma = test system: LOX IMVI melanoma
# SK-MEL-28 melanoma = test system: SK-MEL-28 melanoma
# SNB-75 CNS = test system: SNB-75 CNS
# U251 CNS = test system: U251 CNS
# M14 melanoma = test system: M14 melanoma
Compound,growth (DU-145 prostate),growth (K-562 leukemia),growth (MALME-3M melanoma),growth (MDA-MB-231 breast),growth (RXF 393 renal),growth (SF-268 CNS),growth (SF-295 CNS),growth (SF-539 CNS),growth (UACC-257 melanoma),growth (HCT-15 colon),growth (HT29 colon),growth (SNB-19 CNS),growth (PC-3 prostate),growth (SK-MEL-5 melanoma),growth (UACC-62 melanoma),growth (LOX IMVI melanoma),growth (SK-MEL-28 melanoma),growth (SNB-75 CNS),growth (U251 CNS),growth (M14 melanoma)
COc1cc(OC)c(NC(=O)n2ncc3cc(Nc4ncnc5ccccc45)ccc32)cc1Cl,56.9%,99.4%,110%,97.2%,88.4%,87.4%,98.7%,99.5%,118%,93.8%,80.3%,90.6%,97.5%,94.3%,105%,102%,98.7%,,,
CCOC(=O)C1=C(C(F)(F)F)NC(=O)NC1CN1C(=O)c2ccccc2C1=O (configuration not stated),106%,76.1%,113%,100%,106%,103%,104%,100%,103%,123%,113%,111%,92%,111%,92.9%,111%,113%,98.4%,107%,
CCCCCCCCCCCC(=O)OC(C)C(=O)Nc1ccccc1 (configuration not stated),106%,97.7%,96.3%,109%,117%,102%,85.7%,98.9%,99.7%,97%,99.7%,95.1%,90.3%,118%,100%,,108%,71.9%,97.7%,
CCCCCCCCCCCCCCCCCC(=O)Nc1ccc(O)cc1,103%,96.6%,94.1%,86.3%,99.6%,84.2%,106%,-16% (active),,110%,96.7%,118%,66.6%,105%,102%,96.9%,103%,72%,93.4%,103%
COc1ccc(NC(=O)/C=C(C)/C=C/C=C(C)/C=C/C2=C(C)CCCC2(C)C)cc1,101%,46.7%,68.1%,38.3%,79.4%,81.4%,80%,32.8%,87.4%,72.5%,72.4%,110%,63.1%,110%,77.4%,68.4%,105%,66.3%,,
O=C(Nn1cnc2ccccc21)N1CCCC1,102%,94%,92.2%,94.2%,109%,117%,98.7%,91.8%,101%,112%,109%,110%,106%,113%,105%,98.1%,116%,107%,99.8%,
CCS(=O)(=O)N[C@@H]1O[C@H](COC(C)=O)C(OC(C)=O)[C@H](OC(C)=O)C1OC(C)=O (some centres not stated),105%,99.4%,115%,110%,88.1%,94.4%,111%,95.1%,,93.8%,102%,115%,102%,105%,110%,92.8%,108%,93.9%,97.7%,109%
CCOP1(=O)CC(C)=C(Cl)C(P(=O)(O)O)C1 (configuration not stated),109%,101%,95.1%,100%,96%,109%,109%,105%,87.3%,98.3%,104%,106%,95.6%,109%,95.5%,94.1%,93.7%,82.4%,99.7%,
COc1ccc(-n2nnnc2-c2cn[nH]c2C(F)(F)F)cc1,101%,87.2%,107%,83.4%,-6.74% (active),109%,88.3%,89.6%,93.7%,110%,93.1%,101%,105%,94.4%,83.6%,95.6%,96.2%,102%,94.8%,
